# Experimental data published in PubChem BioAssay (NCATS).
# Results filed as inconclusive are left out. Where a call stands in place of a potency, no number is given. Unmarked numbers belong to inactive results. The source made the active and inactive calls. Calls come from the whole dose curve; as a rule, active = well fitted curve in the direction sought with a large enough effect; inconclusive = small, poorly fitted or top-dose-only effect, or another doubt; inactive = no such curve, though single readings can be large; an effect the other way counts as inactive or inconclusive. *1 amine or outer side, *2 acyl side, *3 side chain or, on linkers, in order; H or OH if unused. Where a SMILES comes first, the peptide text is derived from it. Bridges are numbered along the chain shown (N, C = ends). [ ]: non-standard residue; d: D form. The star is where a group is joined. ξ: configuration not given here. ξhTyr(3S-OH,4S-OH,3'-OSO3H) = NC(C(=O)O)[C@H](O)[C@@H](O)c1ccc(O)c(OS(=O)(=O)O)c1; X9 = CCC(C)(N*)C(=O)C1CC[C@@H](C(=O)N[C@@H](Cc2ccccc2)C(=O)NCC(=O)O)N1; Orn(4R-OH,5R-OH) = O=C([C@H](C[C@@H](O)[C@@H](O)N[*:3])N[*:1])[*:2]; X2 = CCCCCOc1ccc(-c2cc(-c3ccc(C(=O)*)cc3)no2)cc1; X3 = C[C@H]1CN([*:1])C(C(=O)[*:2])[C@H]1O; ξGln(3R-OH) = NC(=O)C[C@@H](O)C(N)C(=O)O; X8 = O=C([C@@H]1CC(O)CN1[*:1])[*:2]; ξPro(4R-OH) = O=C(O)C1C[C@@H](O)CN1; aIle = CC[C@@H](C)[C@H](N)C(=O)O; ξThr(3R) = C[C@@H](O)C(N)C(=O)O; Thr(3ξ) = CC(O)[C@H](N)C(=O)O; ξIva = CCC(C)(N)C(=O)O; Aib = CC(C)(N)C(=O)O
# Assays:
# CRL-7250 = normal cell line; experiment: Cytotoxic Profiling of Annotated Libraries Using Quantitative High-Throughput Screening (AID 1296008); conditions: Five cell lines viability, CellTiter-Glo ATP luminescence, 48-72 h; max response: active compounds read low; note: nearly all actives have a fitted effect of over 60% in size; note: potency is the fitted concentration of half-maximal effect
# How it was run: (§1)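 Compounds were pin-transferred onto cells and incubated 48 or 72 hr at 37 degree Celsius, 95% humidity. CellTiter-Glo was added, plates sat 10 min at room temperature, then ATP-coupled luminescence was imaged as the viability read-out.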
# HEK293 = experiment: as above; conditions: Five cell lines viability, CellTiter-Glo ATP luminescence, 48-72 h; max response: active compounds read low
# How it was run: as §1
# HaCat [1] = experiment: as above; conditions: Five cell lines viability, CellTiter-Glo ATP luminescence, 48-72 h; max response: active compounds read low
# How it was run: as §1
# KB-3-1 = experiment: as above; conditions: Five cell lines viability, CellTiter-Glo ATP luminescence, 48-72 h; max response: active compounds read low
# How it was run: as §1
# NIH3T3 = experiment: as above; conditions: Five cell lines viability, CellTiter-Glo ATP luminescence, 48-72 h; max response: active compounds read low
# How it was run: as §1
# HACAT [2] = experiment: qHTS assay to identify novel small-molecules to repurpose for Merkel cell carcinoma treatment (AID 1296009); conditions: MCC and control cell lines, CellTiter-Glo viability, 72 h; at 44.8 µM (top of the series) unless noted; note: nearly all actives have a fitted effect of over 60% in size
# How it was run: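 qHTS format: cells treated with library compounds in DMSO across 8 (NPC) or 11 (MIPE) concentrations. Readout after 72 hr at 37 degree celsius was CellTiter-Glo luminescence.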
# C33A = experiment: Primary qHTS to identify gynecologic anti-cancer compounds using libraries of approved drugs and bioactive compounds (AID 1345084); conditions: Gynecologic cancer cell panel viability, ATPlite luminescence, 48 h; series mostly up to 57.5 µM; note: nearly all actives have a fitted effect of over 55% in size
# How it was run: (§2)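 Cell viability after 48 h drug treatment, ATPlite luminescence readout; five doses.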
# CAOV3 = experiment: as above; conditions: Gynecologic cancer cell panel viability, ATPlite luminescence, 48 h; series mostly up to 57.5 µM
# How it was run: as §2
# CASKI = experiment: as above; conditions: Gynecologic cancer cell panel viability, ATPlite luminescence, 48 h; series mostly up to 57.5 µM
# How it was run: as §2
# Es-2 = experiment: as above; conditions: Gynecologic cancer cell panel viability, ATPlite luminescence, 48 h; series mostly up to 57.5 µM
# How it was run: as §2
# HeLa = experiment: as above; conditions: Gynecologic cancer cell panel viability, ATPlite luminescence, 48 h; series mostly up to 57.5 µM
# How it was run: as §2
# Hek293T = experiment: as above; conditions: Gynecologic cancer cell panel viability, ATPlite luminescence, 48 h, control line for the selectivity index; series mostly up to 57.5 µM
# How it was run: as §2
# JEG-3 = experiment: as above; conditions: Gynecologic cancer cell panel viability, ATPlite luminescence, 48 h; series mostly up to 57.5 µM
# How it was run: as §2
# PA-1 = experiment: as above; conditions: Gynecologic cancer cell panel viability, ATPlite luminescence, 48 h; series mostly up to 57.5 µM
# How it was run: as §2
# OV90 = experiment: as above; conditions: Gynecologic cancer cell panel viability, ATPlite luminescence, 48 h; series mostly up to 57.5 µM
# How it was run: as §2
compound,measurement,setting,value
Cc1ncc(NC(=O)c2ccc(CN3CCN(C)CC3)c(C(F)(F)F)c2)cc1Nc1nccc(-c2cccnc2)n1,max response,CRL-7250,-2.29%
same,Potency,HEK293,16.4 µM (active)
same,outcome,HaCat [1],inactive
same,max response,KB-3-1,8.35%
same,max response,NIH3T3,1.55%
same,outcome,HACAT [2],inactive
same,Potency,C33A,inactive
same,Potency,CAOV3,inactive
same,outcome,CASKI,inactive
same,Potency,Es-2,inactive
same,Potency,HeLa,inactive
same,Potency,Hek293T,inactive
same,Potency,JEG-3,inactive
same,Potency,PA-1,inactive
COC(=O)C1=COC(O[C@@H]2O[C@H](COC(=O)/C=C/c3ccc(O)cc3)[C@@H](O)[C@H](O)[C@H]2O)C2C(CO)=CCC12 (stereo partly drawn),outcome,CRL-7250,inactive
same,max response,HEK293,-1.21%
same,outcome,HaCat [1],inactive
same,outcome,KB-3-1,inactive
same,max response,NIH3T3,2.77%
same,outcome,HACAT [2],inactive [at 17.4 µM]
same,Potency,C33A,inactive
same,Potency,CAOV3,inactive
same,outcome,CASKI,inactive
same,Potency,Es-2,inactive
same,Potency,HeLa,inactive
same,Potency,JEG-3,inactive
same,Potency,OV90,inactive
same,Potency,PA-1,inactive
CC1CC2OCC3(O)CCC(O)C(C14CC(c1ccoc1)OC4=O)C23CO (stereo not drawn),outcome,CRL-7250,inactive
same,max response,HEK293,-3.58%
same,outcome,HaCat [1],inactive
same,max response,KB-3-1,9.94%
same,outcome,NIH3T3,inactive
same,outcome,HACAT [2],inactive
same,Potency,C33A,inactive
same,Potency,CAOV3,inactive
same,outcome,CASKI,inactive
same,Potency,Es-2,inactive
same,Potency,HeLa,inactive
same,Potency,Hek293T,inactive
same,Potency,JEG-3,inactive
same,Potency,OV90,inactive
same,Potency,PA-1,inactive
"CCCCCOc1ccc(-c2cc(-c3ccc(C(=O)N[C@H]4C[C@@H](O)[C@@H](O)NC(=O)C5[C@@H](O)[C@@H](C)CN5C(=O)C([C@H](O)CC(N)=O)NC(=O)C([C@H](O)[C@@H](O)c5ccc(O)c(OS(=O)(=O)O)c5)NC(=O)C5C[C@@H](O)CN5C(=O)C([C@@H](C)O)NC4=O)cc3)no2)cc1 (stereo partly drawn) (X2-[Orn(4R-OH,5R-OH)][ξThr(3R)][ξPro(4R-OH)][ξhTyr(3S-OH,4S-OH,3'-OSO3H)][ξGln(3R-OH)][X3]; lactam 1-C)",outcome,CRL-7250,inactive
same,max response,HEK293,-7.85%
same,outcome,HaCat [1],inactive
same,outcome,KB-3-1,inactive
same,max response,NIH3T3,3.77%
same,outcome,HACAT [2],inactive [at 17.4 µM]
same,Potency,C33A,inactive
same,Potency,CAOV3,inactive
same,Potency,Es-2,inactive
same,Potency,HeLa,inactive
same,Potency,Hek293T,inactive
same,Potency,JEG-3,inactive
same,Potency,OV90,inactive
same,Potency,PA-1,inactive
CC(C)(O)C1OC1C1=CC(=O)C2(C)OC2C1O (stereo not drawn),outcome,CRL-7250,inactive
same,max response,HEK293,-1.71%
same,outcome,HaCat [1],inactive
same,outcome,KB-3-1,inactive
same,max response,NIH3T3,3.09%
same,outcome,HACAT [2],inactive
same,Potency,C33A,inactive
same,Potency,CAOV3,inactive
same,Potency,Es-2,inactive
same,Potency,HeLa,inactive
same,Potency,Hek293T,inactive
same,Potency,JEG-3,inactive
same,Potency,OV90,inactive
same,Potency,PA-1,inactive
CCOc1ccc(-c2nn3ncccc3c2-c2ccc(S(C)(=O)=O)cc2)cc1,max response,CRL-7250,-7.67%
same,max response,HEK293,-11.9%
same,outcome,HaCat [1],inactive
same,max response,KB-3-1,2.36%
same,max response,NIH3T3,3.39%
same,outcome,HACAT [2],inactive
same,Potency,C33A,inactive
same,Potency,CAOV3,inactive
same,outcome,CASKI,inactive
same,Potency,Es-2,inactive
same,Potency,HeLa,inactive
same,Potency,Hek293T,inactive
same,Potency,OV90,inactive
same,Potency,PA-1,inactive
COC(=O)C1=COC(OC2OC(CO)C(O)C(O)C2O)C2C(C)C(OC(C)=O)C(OC(=O)c3ccccc3)C12 (stereo not drawn),max response,CRL-7250,-19.7%
same,max response,HEK293,-48.1%
same,outcome,HaCat [1],inactive
same,outcome,KB-3-1,inactive
same,max response,NIH3T3,-45.7%
same,outcome,HACAT [2],inactive [at 17.4 µM]
same,Potency,C33A,inactive
same,Potency,CAOV3,inactive
same,outcome,CASKI,inactive
same,Potency,Es-2,inactive
same,Potency,HeLa,inactive
same,Potency,Hek293T,inactive
same,Potency,JEG-3,inactive
same,Potency,OV90,inactive
same,Potency,PA-1,inactive
CC[C@@H](C)[C@H](NC(=O)C(C)(C)NC(=O)[C@H](CCC(N)=O)NC(=O)C(C)(CC)NC(=O)[C@H](Cc1c[nH]c2ccccc12)NC(C)=O)C(=O)N[C@H](C(=O)NC(C)(C)C(=O)N[C@@H](CC(C)C)C(=O)NC(C)(C)C(=O)N1CCC[C@H]1C(=O)N[C@@H](CCC(N)=O)C(=O)NC(C)(C)C(=O)N1CC(O)C[C@H]1C(=O)NC(C)(CC)C(=O)C1CC[C@@H](C(=O)N[C@@H](Cc2ccccc2)C(=O)NCC(=O)O)N1)C(C)O (stereo partly drawn) (Ac-W[ξIva]Q[Aib][aIle][Thr(3ξ)][Aib]L[Aib]PQ[Aib][X8]-X9),max response,CRL-7250,-9.43%
same,max response,HEK293,-13.1%
same,outcome,HaCat [1],inactive; activator
same,max response,KB-3-1,-1.3%
same,max response,NIH3T3,-1.9%
same,outcome,HACAT [2],inactive; activator [at 4.96 µM]
same,"activity change, negative = cytotoxicity",C33A,-11% [at 6.55 µM]
same,"activity change, negative = cytotoxicity",CAOV3,-26.3% [at 6.55 µM]
same,"activity change, negative = cytotoxicity",Es-2,1.15% [at 6.55 µM]
same,"activity change, negative = cytotoxicity",HeLa,-27.1% [at 6.55 µM]
same,"activity change, negative = cytotoxicity",Hek293T,-15.3% [at 6.55 µM]
same,"activity change, negative = cytotoxicity",OV90,-20.1% [at 6.55 µM]
same,"activity change, negative = cytotoxicity",PA-1,-32% [at 6.55 µM]
C[C@@H]1CC2OC(=O)C3=C2C(CCC3O)[C@@]12C[C@@H](c1ccoc1)OC2=O (stereo partly drawn),max response,CRL-7250,-0.741%
same,max response,HEK293,2.79%
same,outcome,HaCat [1],inactive
same,outcome,KB-3-1,inactive
same,outcome,NIH3T3,inactive
same,outcome,HACAT [2],inactive
same,Potency,C33A,inactive
same,Potency,CAOV3,inactive
same,outcome,CASKI,inactive
same,Potency,Es-2,inactive
same,Potency,HeLa,inactive
same,Potency,Hek293T,inactive
same,Potency,JEG-3,inactive
same,Potency,OV90,inactive
same,Potency,PA-1,inactive
